# From the supplement of paper PMC8728848
# Shown is part of a subset that was picked to be rich in the strongest signals.
# B1: Awp3 (Candida glabrata), B4UN32 (protein)
# chain: MISFVTLLAILGLLSISWADQTVRSVAGDQRVTDPVIVGDNSILDYYGGSNYDFSNNFEIGRGTLYIGKESYFSSFQSAPTDVPNSFHLLIKNTNNLQNNGQFIIENIKRHANQCSNSSIQVFPINFQNDGEFEIISGGVEGRCCLPTSVIAPQNFLNNGKFYYKVLTDTGSIYSGSCMQNVDIGASTTTTVNNNLWEFTGSINAQINGAVSGAAQINLDGSNMFVNANTFSGQVVNLINGGSFLQTSDPLSNIVVINGLGTSDTGVTSIAVKGKGKSFTYNPSSGIVKLTTVEGKTYAYQIGCGYNTKKFITNNDSGASYESADNFFVLTYSEPYSPQTCQLENSSIFSSNFISTSTSSSSSSSSASSLPSSMSSSLPSSLSSSLSSSLSSSMSSSMSSLFIIPPPYTTTRSSGSSIIDTEIVSFYSTTDSPGHTITGTTTTTLYGPHTHSSVSTPSSSSESSTTSNSSIESSSLPHTSVSSTPESSITPSSNTISSSPTSDFSSVQSSSIMESSSVVASSSVINSSSIVDSSSSSASSLPSSMSSSLSSSMSSSLPSSMSSSLSSSLSSSLSSSMSSSMSSLFIIPPPYTTTRSSGSSIIDTEIVSFYSTTDSPGHTITGTTTTTLYGPHTHSSVSTPSSSSESSTTSNSSIESSSLPHTSVSSTPESSITPSSNTISSSPTSDFSSVQSSSIMESSSVVASSSVINSSSIVDSSSSSASSLPSSMPSSLPSSMSSSLSSSMSSSLSSSLSSSLSSSMSSSMSSLFIIPPPYTTTRSSGSSIIDTEIVSFYSTTDSPGHTITGTTTTTLYGPHTHSSVSTPSSSSESSTTSNSSIESSSLPHTSVSSTPESSITPSSNTISSSPTSDFSSVQSSSIMESSSVVASSSATQSSSVINSSSIVDSSSSSASSLPSSMPSSLPSSLSSSLSSSLSSSMSSSMSSLFIIPPPYTTTRSSGSSIIDTEIVSFYSTTDSPGHTITGTTTTTLYESSIYSSSSSTIQESELSNTSRTTMTSNSSVSISSTSSRSSFSNTKSSTIVISQSASLPDSKTDIILSTSSNIGYSSRSLLSDLGTSISDSDIHHSVLHSTESYSSNESGTNPFTSIASLSNFIPESSSHTSTALGSENSVISSDILTTMSHPVATNSGDKPTTPKRSEQVSTTMTSSGPTPDTSSFDTDGMSAYSRPEFTTNSLEVNKSSTSQLGNNKQTFSNLQLESTRPHSENEVDNNTRLLQSIQQSSTYGTNNVNPLSPTGSISIPLTEDGQGDNNNWNSPATNDLCTQISFNLTATTITVTDRITITDSIHDISSEVITSYIYQTIVDQKTVTQTVDGKSLANKMSSIPKPSSRSLIQPQPPVAIELQEGAASTSRVSLVSLFISIILVLL
# Key:
# Test in all cases: glycan array binding signal (z-score within array); higher = stronger binding
# Conditions in all cases: glycan notation: IUPAC condensed, linker removed
# [1] = molecular target: GalNAc(b1-3)Gal(a1-4)Gal(b1-4)GlcNAc
# Method in brief: (§1)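 Glycan array data came from 3228 arrays in the Consortium for Functional Glycomics database, and only arrays with an available protein sequence were kept. Glycan names were put into IUPAC-condensed notation, and columns mapping to the same glycan were averaged. The binding signal is a within-array Z-score, averaged across arrays of one protein sequence run at different concentrations or buffers and across linkers. A negative Z-score can be read as non-binding.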
# GalNAc3S(b1-4)GlcNAc = molecular target: GalNAc3S(b1-4)GlcNAc
# Method in brief: as §1
# [2] = molecular target: GlcNAc(a1-4)Gal(b1-4)GlcNAc(b1-3)Gal(b1-4)Glc
# Method in brief: as §1
# [3] = molecular target: GlcNAc(a1-6)Gal(b1-4)GlcNAc
# Method in brief: as §1
# [4] = molecular target: GlcNAc(b1-2)[GlcNAc(b1-4)]Man(a1-3)[GlcNAc(b1-4)][GlcNAc(b1-2)[GlcNAc(b1-6)]Man(a1-6)]Man(b1-4)GlcNAc(b1-4)GlcNAc
# Method in brief: as §1
# [5] = molecular target: GlcNAc(b1-3)Gal(b1-4)GlcNAc(b1-2)Man(a1-3)[GlcNAc(b1-3)Gal(b1-4)GlcNAc(b1-2)Man(a1-6)]Man(b1-4)GlcNAc(b1-4)[Fuc(a1-6)]GlcNAc
# Method in brief: as §1
# [6] = molecular target: GlcNAc(b1-3)Gal(b1-4)GlcNAc(b1-3)Gal(b1-4)GlcNAc(b1-3)GalNAc
# Method in brief: as §1
# Man(a1-6)Man = molecular target: Man(a1-6)Man
# Method in brief: as §1
# Man(b1-4)GlcNAc = molecular target: Man(b1-4)GlcNAc
# Method in brief: as §1
# Neu5Ac(a2-3)Gal = molecular target: Neu5Ac(a2-3)Gal
# Method in brief: as §1
# [7] = molecular target: Neu5Ac(a2-3)Gal(b1-3)GalNAc(b1-4)[Neu5Ac(a2-3)]Gal(b1-4)Glc
# Method in brief: as §1
# [8] = molecular target: Neu5Ac(a2-3)Gal(b1-3)GalNAc(b1-4)[Neu5Ac(a2-8)Neu5Ac(a2-3)]Gal(b1-4)Glc
# Method in brief: as §1
# [9] = molecular target: Neu5Ac(a2-3)Gal(b1-3)GlcNAc(b1-2)Man(a1-3)[Neu5Ac(a2-3)Gal(b1-3)GlcNAc(b1-2)Man(a1-6)]Man(b1-4)GlcNAc(b1-4)GlcNAc
# Method in brief: as §1
# [10] = molecular target: Neu5Ac(a2-3)Gal(b1-4)GlcNAc(b1-6)[Neu5Ac(a2-3)Gal(b1-3)]GalNAc
# Method in brief: as §1
# [11] = molecular target: Neu5Ac(a2-3)[Neu5Ac(a2-6)]GalNAc
# Method in brief: as §1
# [12] = molecular target: Neu5Ac(a2-6)Gal(b1-4)GlcNAc(b1-2)Man
# Method in brief: as §1
# [13] = molecular target: Neu5Ac(a2-6)Gal(b1-4)GlcNAc(b1-2)Man(a1-6)[Man(a1-3)]Man(b1-4)GlcNAc(b1-4)GlcNAc
# Method in brief: as §1
# [14] = molecular target: Neu5Ac(a2-6)Gal(b1-4)GlcNAc(b1-3)Gal(b1-4)GlcNAc(b1-2)Man(a1-3)[Neu5Ac(a2-6)Gal(b1-4)GlcNAc(b1-3)Gal(b1-4)GlcNAc(b1-2)Man(a1-6)]GalNAc
# Method in brief: as §1
# [15] = molecular target: Neu5Ac(a2-6)GlcNAc(b1-4)GlcNAc
# Method in brief: as §1
# [16] = molecular target: Neu5Ac(a2-6)GlcNAc(b1-4)GlcNAc(b1-4)GlcNAc
# Method in brief: as §1
# [17] = molecular target: Neu5Ac(a2-8)Neu5Ac(a2-3)Gal(b1-4)GlcNAc
# Method in brief: as §1
# [18] = molecular target: Neu5Ac(a2-8)Neu5Ac(a2-8)Neu5Ac(a2-8)Neu5Ac(a2-3)[GalNAc(b1-4)]Gal(b1-4)Glc
# Method in brief: as §1
# [19] = molecular target: Neu5Ac9Ac(a2-3)Gal(b1-4)GlcNAc
# Method in brief: as §1
# Neu5Gc(a2-6)GalNAc = molecular target: Neu5Gc(a2-6)GalNAc
# Method in brief: as §1
# [20] = molecular target: Neu5Gc(a2-8)Neu5Gc(a2-3)Gal(b1-4)GlcNAc
# Method in brief: as §1
binder,measurement,setting,value
B1,glycan array binding signal (z-score),[1],0.048
same,glycan array binding signal (z-score),GalNAc3S(b1-4)GlcNAc,3.17
same,glycan array binding signal (z-score),[2],-0.466
same,glycan array binding signal (z-score),[3],-0.59
same,glycan array binding signal (z-score),[4],-1.54
same,glycan array binding signal (z-score),[5],2.04
same,glycan array binding signal (z-score),[6],0.914
same,glycan array binding signal (z-score),Man(a1-6)Man,0.889
same,glycan array binding signal (z-score),Man(b1-4)GlcNAc,0.34
same,glycan array binding signal (z-score),Neu5Ac(a2-3)Gal,-1.36
same,glycan array binding signal (z-score),[7],-0.398
same,glycan array binding signal (z-score),[8],-0.714
same,glycan array binding signal (z-score),[9],0.813
same,glycan array binding signal (z-score),[10],-2.35
same,glycan array binding signal (z-score),[11],-0.108
same,glycan array binding signal (z-score),[12],-0.199
same,glycan array binding signal (z-score),[13],0.591
same,glycan array binding signal (z-score),[14],3.08
same,glycan array binding signal (z-score),[15],2.86
same,glycan array binding signal (z-score),[16],2.42
same,glycan array binding signal (z-score),[17],-1.76
same,glycan array binding signal (z-score),[18],1.87
same,glycan array binding signal (z-score),[19],-0.226
same,glycan array binding signal (z-score),Neu5Gc(a2-6)GalNAc,-0.186
same,glycan array binding signal (z-score),[20],0.721
